Test results: PubChem BioAssay (Tox21)
“And” between values parts separate entries of the source, which are not always exact repeats. Equal values may be shown once. Results filed as inconclusive are left out. Entries that show only a call come without a potency. A number with no mark means an inactive call. The source made the active and inactive calls. The call rests on the fitted dose curve.
Potency means the concentration at half of the fitted maximal effect.

Test: qHTS assay for small molecule disruptors of the mitochondrial membrane potential - cell viability (AID 720634); further: nearly all actives have a fitted effect of over 20% in size;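 on activity change, negative = cytotoxicity: human HepG2 liver cancer cells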
Details: HepG2 viability, ATP luminescence (CellTiter-Glo), 1 h; series mostly up to 83.2 µM; activity change, negative = cytotoxicity: at the top concentration
Description: U.S. Tox21 Program National Center for Advancing Translational Sciences [NCATS] NIH Chemical Genomics Center [NCGC] U.S. Environmental Protection Agency [EPA] National Institutes of Environmental Health Sciences [NIEHS] National Toxicology Program [NTP] U.S. Food and Drug Administration [FDA] Tox21 Assay Overview: Mitochondrial membrane potential (MMP), one of the parameters for mitochondrial function, is generated by mitochondrial electron transport chain that creates an electrochemical gradient by a series of redox reactions. This gradient drives the synthesis of ATP, a crucial molecule for various cellular processes. Measuring MMP in living cells is commonly used to assess the effect of chemicals on mitochondrial function; decreases in MMP can be detected using lipophilic cationic fluorescent dyes. […] The dye accumulates in the mitochondria of healthy cells as aggregates, with red fluorescence. The mitochondrial potential decreases and the dye could not accumulate in the mitochondria and remains in the cytoplasm in monomers, with green fluorescence. In addition to the mitochondrial potential assay, these cells were also used to test the cytotoxicity by determining the cell viability in the culture based on the quantitation of ATP present. The cytotoxicity was measured in the same assay well of MMP assay.
Tox21 Assay Protocol Summary: 2,000 HepG2 cells in 5 uL/well were dispensed into black, clear-bottom 1536-well plates using a Multidrop Combi (Thermo Scientific) dispenser. The assay plates were incubated for an overnight at 37 C to allow cells to attach to the wells, followed by the transfer of 23 nL compound or DMSO vehicle by a pin tool (Kalypsys). The plates were incubated for 1 hr at 37 C and 5% CO2, followed by the addition of 5 uL of 2X m-MPI dye into each well using Flying Reagent Dispenser (Aurora Discovery) and then CellTiter-Glo reagent was added at 4 uL/well and incubated 30 min at room temperature. Then luminescence intensity was quantified on a ViewLux CCD-based plate reader.
For NS(=O)(=O)c1cc2c(cc1Cl)NCNS2(=O)=O, the Potency was “inactive”.
With C=C1CC[C@H](O)C/C1=C\C=C1/CCC[C@]2(C)[C@@H]([C@H](C)CCCC(C)C)CC[C@@H]12 the Potency was “inactive”.
With CC/C(=C(\c1ccccc1)c1ccc(OCCN(C)C)cc1)c1ccccc1 the Potency was 54.8 µM (active) and 61.1 µM (active).
With CCCCCCCCCCCCCCCC[N+](C)(C)Cc1ccccc1 the Potency was 26.6 µM (active).
For CN(C)CCOC(c1ccccc1)c1ccccc1, the Potency was “inactive”.
With Nc1ccc([N+](=O)[O-])cc1O the “activity change, negative = cytotoxicity” value was -12%.
In the case of O=C(O)CC(O)C(=O)O (stereo not given), the Potency is reported as “inactive”.
For Nc1c(N=Nc2ccc(-c3ccc(N=Nc4cc(S(=O)(=O)O)c5ccccc5c4N)cc3)cc2)cc(S(=O)(=O)O)c2ccccc12, the Potency was “inactive”.
For C=CCc1ccc(O)c(OC)c1, the Potency was “inactive”.
In the case of CC12CCC(CC1)C(C)(C)O2, the Potency is reported as “inactive”.
In the case of O=CC(=O)c1ccccc1, the “activity change, negative = cytotoxicity” value is reported as 33.1%.
With O=C1O[C@H]([C@@H](O)CO)C(O)=C1O the Potency was “inactive”.
For O=C1c2c(O)cccc2Cc2cccc(O)c21, the Potency was “inactive”.
With CCCCOC(=O)c1ccc(O)cc1 the “activity change, negative = cytotoxicity” value was -9.36%.
In the case of C=C(C)C(=O)OCC(C)O (stereo not given), the Potency is reported as “inactive”.
With Cc1ncc([N+](=O)[O-])n1C the Potency was “inactive”.
With Cc1cc(=O)oc2cc(O)ccc12 the Potency was “inactive”.
In the case of Cc1ccc(S(=O)(=O)O)cc1, the Potency is reported as “inactive”.
With CC(=O)Nc1c(I)c(NC(C)=O)c(I)c(C(=O)O)c1I the Potency was “inactive”.
For COc1ccc(OC(F)(F)F)cc1CN[C@H]1CCCN[C@H]1c1ccccc1, the “activity change, negative = cytotoxicity” value was 8.97%.
In the case of Nc1c2c(nc3ccccc13)CCCC2, the Potency is reported as “inactive”.
With O=C(O)c1ccccc1 the Potency was “inactive”.
With O=C1NC(=O)C(c2ccccc2)(c2ccccc2)N1 the Potency was “inactive”.
For CCN(CC)C(=O)c1cccc(C)c1, the Potency was “inactive”.
In the case of NC1CCCCC1, the Potency is reported as “inactive”.
In the case of CN(C)C(=S)SC(=S)N(C)C, the Potency is reported as “inactive”.
With CC(O)(P(=O)(O)O)P(=O)(O)O the Potency was “inactive”.
For NC(=O)c1cccnc1, the Potency was “inactive”.
For O=c1[nH]cc(F)c(=O)[nH]1, the Potency was “inactive”.
In the case of COc1ccc2cc(S(=O)(=O)N[C@H](CC(=O)N[C@H](Cc3ccc(CN4[C@H](C)CCC[C@@H]4C)cc3)C(=O)N(C)C(C)C)c3ccc4c(c3)OCO4)ccc2c1, the “activity change, negative = cytotoxicity” value is reported as -13%.
With CC(=O)CCC(=O)O the Potency was “inactive”.
With C[C@](N)(Cc1ccc(O)c(O)c1)C(=O)O the Potency was “inactive”.
With CN(C)CCOC(C)(c1ccccc1)c1ccccn1 (stereo not given) the Potency was “inactive”.
With O=C1NS(=O)(=O)c2ccccc21 the Potency was “inactive”.
With CCCCCCCCCCCC[N+](C)(C)Cc1ccccc1 the “activity change, negative = cytotoxicity” value was -14.1%.
With C1=CC2C3C=CC(C3)C2C1 (stereo not given) the “activity change, negative = cytotoxicity” value was 14.2%.
For CC(=O)C(=O)O, the Potency was “inactive”.
With Nc1ccc(O)c([N+](=O)[O-])c1 the “activity change, negative = cytotoxicity” value was -18.8%.
In the case of CCCCCCCC(=O)OCC(COC(=O)CCCCCCC)OC(=O)CCCCCCC, the Potency is reported as “inactive”.
For CCN(Cc1c(F)cccc1Cl)c1c([N+](=O)[O-])cc(C(F)(F)F)cc1[N+](=O)[O-], the “activity change, negative = cytotoxicity” value was -17.3%.
